Data on 40 compounds can be found in PubChem BioAssay AID1724 (National Center for Advancing Translational Sciences (NCATS), 2009).

Results filed as inconclusive are left out. The source made the active and inactive calls. The call rests on the fitted dose curve; in most records, active means well fitted inhibition curve with a large enough effect; inconclusive means small, poorly fitted or top-dose-only effect, or effect the other way; inactive means no such curve, though single readings can be large or run the other way.

The nature of the assay: Confirmation Concentration-Response Assay for Inhibitors of the ERK Signaling Pathway using a Homogeneous Screening Assay. The settings on record: HEK293 cells, hormone-stimulated phospho-ERK AlphaScreen; series mostly up to 40.9 µM. From the text:
qHTS Assay for Inhibitors of the ERK Signaling Pathway using a Homogeneous Screening Assay
NIH Chemical Genomics Center [NCGC]
NIH Molecular Libraries Screening Centers Network [MLSCN]
Assay Submitter (PI): Dr. Wei Zheng, NCGC/NIH
The Ras/extracellular-signal-regulated kinase (ERK) mitogen activated protein (MAP) kinase signaling pathway (ERK1/2 cascade) plays is a key role in transmitting signals from the cell surface to the nucleus (Nishida and Gotoh 1993; Chang and Karin, 2001). The cascade is initiated by the small G-protein Ras, which recruits Raf […], where activation occurs. Alternatively, this pathway can be activated by elevating intracellular cAMP.
Activation of the ERK pathway is essential in increased cell division and cell survival. Sustained and constitutive activation of the ERK pathway, however, has been linked to uncontrolled cell proliferation, increased cell survival, and tumor progression. Thus, the ERK has been as an attractive target for cancer chemotherapy in the past few years (Sebolt-Leopold and Herrera, 2004). Given its physiological and pathological importance, assessment of ERK phosphorylation has been broadly performed in both basic research and drug discovery. Most assays for the measurement of ERK phosphorylation use the antibody-based detection methods, such as western blot and ELISA. These assays require multiple reagent additions with cell wash steps and are not suitable for high-throughput screening.
The current cell-based ERK phosphorylation assay was performed using AlphaScreen platform. AlphaScreen is a two bead-based proximity-dependent chemical energy transfer luminescent assay platform. The assay reagents (ERK SureFire(TM) kit) were supplied from TGR BioSciences (Australia). In the presence of specific antibodies, phosphorylated ERK will bring "donor" and "acceptor" beads to a proximity range (<200 nm), and subsequently lead a chemical luminescent reaction upon exciting donor beads with 680 nm laser. To exclude the assay-related false positives, we used a biotinylated rabbit IgG to perform counter-screen. The biotinylated antibody mimics the phosphorylated ERK1/2 for bringing streptavidin coated beads and protein-A coated beads to a proximity range for the AlphaScreen detection.
NCGC Assay Protocol Summary:
HEK293 cells stably expressing type-1 vasopressin receptor (V1b) were maintained in DMEM medium (Invitrogen, Carlsbad, CA) at 37C under a humidified atmosphere containing 5% CO2 and 95% air. The medium contained 10% FBS, 2 mM L-glutamine, non-essential amino acid, pyruvate and 50 U/ml penicillin and 50 ug/ml streptomycin (Invitrogen). The aliquots of frozen cells were stored at -135C and used for the compound screening. All compounds were screened as titrations from 0.6 nM to 46 uM final concentration. Vasopressin was used to stimulate the ERK phosphorylation pathway. The ERK phosphorylation in cells was determined using an AlphaScreen assay kit provided by PerkinElmer. Data were normalized to the controls for basal activity (DMSO only) and 100% activation (25 nM vasopressin). AC50 values were determined from concentration-response data modeled with the standard Hill equation.
(1) Seed 4 ul/well of resuspended frozen HEK293 cells containing 2000 cells in white 1536-well plates for overnight with 1% FBS at 37C under a humidified atmosphere containing 5% CO2 and 95% air.
(2) Add 23 nL compounds in DMSO solution. The final titration was 0.6 nM to 46 uM.
(3) Incubate at 37C for 30 min.
(4) Dispense 0.5uL vasopressin (25 nM in final)
(5) Incubate at 37C for 5 min.
(6) Dispense 0.5uL of 1:2 diluted 5x lysis buffer.
(7) Incubate at 37C for 10 min.
(8) Dispense 1.5uL of mixture of activation buffer and reaction buffer with AlphaScreen beads (streptavidin donor beads and protein-A acceptor beads, 10 ng/well for each).
(9) Incubate at room temperature for 5 hr.
(10) Detect the assay plate in an EnVision plate reader (PerkinElmer) using the AlphaScreen detection mode.
[…]
In general terms: Alpha assays give light when donor and acceptor beads are brought close together.
Turning to `CCOC(=O)c1ccc(NC(=O)c2cccc(S(=O)(=O)N3CCOCC3)c2)cc1`, the Potency was 25.1 µM (active).
For `CCCN(CCC)S(=O)(=O)c1cccc(C(=O)Nc2ccc3c(c2)OCO3)c1` the value was “inactive”; for `COC(=O)c1cc(-c2ccc(OC)c(OC)c2)on1`, 7.08 µM (active).
As for `N#CC(C#N)=c1ccc2c(c1)N1C3=C(CCCC3)CC3CCCCC31N=2` (stereo not given), the Potency is 5.01 µM (active).
For `Cc1nc2ccccc2c2oc(C(=O)N3CCc4ccccc4C3)cc12` the value was 25.1 µM (active); for `CNc1cccc2c1C(=O)c1ccccc1C2=O`, 14.1 µM (active); for `COc1ccc(CNc2ncnc3ccc(-c4cccc(NS(C)(=O)=O)c4)cc23)c(OC)c1`, 15.8 µM (active).
The result for `COc1ccc(C(=O)Nc2cccc(C(C)=O)c2)cc1S(=O)(=O)N1CCOCC1` reads “inactive”; that for `Cn1nc(-c2ccc(Cl)cc2)nc2c(=O)n(C)c(=O)nc1-2`, “inactive”; that for `C=C[C@]1(C)CC(=O)[C@@]2(O)[C@@]3(C)C(O)CCC(C)(C)C3C(O)C(OC(C)=O)[C@@]2(C)O1` (stereo not given in full), “inactive”.
The result for `C=CS(=O)(=O)c1ccc(Oc2ccc(S(=O)(=O)C=C)cc2)cc1` reads 7.08 µM (active); that for `COc1ccc(C2=Nn3c(nnc3-c3ccccc3OC)SC2)cc1OC`, 2.24 µM (active).
For `COc1cccc(/C=N/Nc2cc(-n3nc(C)cc3-c3ccccc3)ncn2)c1O`, the Potency result is “inactive”.
For `O=C1c2ccc(O)c(O)c2C(=O)c2c(O)ccc(O)c21` the value was “inactive”; for `O=C(Nc1ccc(N2CCN(C(=O)c3ccccc3)CC2)cc1)c1cc2ccccc2o1`, 12.6 µM (active).
The result for `N#CC(=C(/N)Sc1ccccc1N)/C(C#N)=C(/N)Sc1ccccc1N` reads 0.501 µM (active); that for `CCCNc1ncnc2sc(C)c(C)c12`, “inactive”; that for `O=C(Nc1nc(-c2ccccc2)cs1)c1ccc(N2CCOCC2)c([N+](=O)[O-])c1`, 7.08 µM (active).
The result for `Cc1ccc(NNc2c(C)nc3ccccc3nc2=O)cc1` reads “inactive”.
On to `Cc1cc(-c2ccccc2)n(-c2cc(N/N=C/c3ccccc3O)ncn2)n1`, for which the Potency result is “inactive”.
For `COc1ccc(C(=O)OC(COc2ccccc2)Cn2ccnc2)cc1` (stereo not given) the value was 15.8 µM (active); for `O=C(Nc1nccs1)c1cc2sccc2n1Cc1ccc(F)cc1`, “inactive”.
The result for `COc1ccc(N=C2C(=Nc3ccc(OC)cc3)N(c3ccc(OC)cc3)C(=S)N2C)cc1` reads 15.8 µM (active); that for `C/C(=N\Nc1nnc(-c2ccccc2)c(-c2ccccc2)n1)c1cccc([N+](=O)[O-])c1`, “inactive”.
For `COc1ccc2[nH]cc(CCNc3ncnc4ccc(-c5ccc(C(=O)N(C)C)cc5)cc34)c2c1` the value was 31.6 µM (active).
As to `COc1ccc(CC(=O)Nc2cccc(-c3nnc(-c4cccc(C)c4)o3)c2)cc1OC`, the Potency is 4.47 µM (active).
For `COc1ccc(N=C2C(=Nc3ccc(OC)cc3)N(c3ccccc3)C(=S)N2C(=O)c2ccc(Cl)cc2)cc1` the value was 3.16 µM (active); for `c1ccc(-c2csc(-c3nc4ccccc4[nH]3)n2)cc1`, 35.5 µM (active); for `CCC(=O)N1CCN(c2ccc(NC(=O)c3cc4ccccc4o3)cc2Cl)CC1`, 12.6 µM (active).
The result for `CC(=O)N1CCC(=NNc2nc3ccccc3s2)CC1` reads “inactive”; that for `Cc1sc2ncnc(Sc3nnnn3-c3ccc(Cl)cc3)c2c1C`, “inactive”; that for `COc1ccc(C(=O)Nc2ccc(-c3ccc(C)o3)cc2)cc1S(=O)(=O)N1CCOCC1`, 10 µM (active).
The result for `CN(C)c1cc2c(Nc3ccc4c(cnn4Cc4ccccc4)c3)ncnc2cn1` reads “inactive”; that for `Cc1cccc(CNc2ncnc3ccc(-c4cccnc4)cc23)c1`, 12.6 µM (active).
Take `CCOC(=O)c1ccc(NC(=O)c2ccc(C)c(S(=O)(=O)N3CCOCC3)c2)cc1`: the Potency is 8.91 µM (active).
For the compound `CCCN1C(=O)/C(=C2/C=Cc3ccccc3N2CC)SC1=S`, the Potency is 11.2 µM (active).
For `CS(=O)(=O)CCNCc1nc(-c2ccc3ncnc(Nc4ccc(OCc5cccc(F)c5)c(Cl)c4)c3c2)cs1` the value was “inactive”; for `CN(C)c1ccc(Nc2c3c4c(cccc4n(C)c2=O)C(=O)c2ccccc2-3)cc1`, 14.1 µM (active).
The result for `COc1ccc(C(=O)c2ccc(Cl)c([N+](=O)[O-])c2)cc1` reads 12.6 µM (active); that for `CCOc1ccc(/C(O)=C2/C(=O)C(=O)N(c3ncccn3)C2c2ccccc2)cc1` (stereo not given), “inactive”.
